HSF1 inhib: HSF1 inhibitors in luciferase reporter cells, primary screen, cell-based, NIH3T3, luminescence | activity change, negative = inhibition, % at 7.5 µM (by protocol) | AID 2098, 2009 | NIH3T3-HGL HSE-luciferase, MG132-induced, luminescence 8 h; stronger effect = lower value | 300,000 tested, 0.77% active;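 active = more than half of replicate wells show activity change below -50%, luminescence cut by over half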;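 also: luciferase reports HSF-1 transcriptional activity via heat shock element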
HSP90 inh: HSP90 inhibitors, primary screen, cell lysate, luminescence | inhibition, % at 5.6 µM | 290,000 tested, 0.91% active | Heat shock protein HSP 90 (rabbit reticulocyte lysate; luciferase refolding) | AID 1789, 2009 | Rabbit reticulocyte lysate, luciferase refolding luminescence, 3 h;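 active = inhibition above the screen-wide mean plus 3 SD, computed separately per campaign, cut at about 16% in these data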;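 also: inhibitors lower the luminescence because luciferase stays unfolded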
ARNT-TACC3 inh: disruptors of ARNT/TACC3 protein interaction, primary screen, biochemical, AlphaScreen, single concentration. AID 623870, 2012. 390,000 tested, 0.66% active. inhibition, % at 9.99 µM. AlphaScreen His-ARNT PAS-B/GST-TACC3 binding, luminescence; TACC3 fragment carries E629A point mutation. Transforming acidic coiled-coil-containing protein 3 (Homo sapiens), Q9Y6A5;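 active = mean inhibition of replicates at least 50% and at least half of replicates each reaching 50%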
HIF act: HIF pathway transcriptional activators, primary screen, cell-based, U2OS HRE-luciferase, luminescence. activation, % at 7.5 µM (by protocol). AID 1910, 2009. 300,000 tested, 0.32% active. U2OS HRE-luciferase reporter; normalized: DMSO 0%, desferrioxamine 100%;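 active = mean activation of at least 10% of the iron chelator positive control signal, with at least half of replicates also reaching 10%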
HSF1 activator: HSF-1 activators, primary screen, NIH3T3-HGL cells, MG132 stress, luminescence, single point. AID 504408, 2011. NIH3T3-HGL HSF-1 luciferase reporter, 8 h; 100% = twice DMSO control signal. activation, % at 9 µM. 300,000 tested, 1.7% active;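 active = mean replicate activation of at least 50% with a set share of replicates each reaching 50%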
Numbers stand for hits; 0 = inactive; - = not tested or not shown; + = active, no number. An excerpt weighted towards active compounds, which were near 3.1% of everything screened.

SMILES | HSF1 inhib | HSP90 inh | ARNT-TACC3 inh | HIF act | HSF1 activator
COc1ccc2nc(NC3=NC(C(=O)Nc4ccc(C)cc4)CC(=O)N3)nc(C)c2c1 (configuration not stated) | 0 | 0 | - | 0 | 0
COC(=O)C[C@H]1CC[C@@H]2[C@H](COC[C@@H](O)CN2S(=O)(=O)c2ccc(F)cc2)O1 | - | - | 0 | - | -
CCOc1ccc(CNC(=O)CCS(=O)(=O)c2ccc3c(c2)oc(=O)n3C)cc1 | -76 | 0 | 0 | 0 | 0
O=c1c(-c2nc3ccccc3s2)cccn1Cc1ccc(Cl)cc1 | 0 | 0 | 0 | 0 | 88
CCNC(=O)[C@H]1[C@H](CO)[C@H]2Cn3c(ccc(-c4ccccc4)c3=O)[C@@H]1N2CCC(F)(F)F | - | - | 0 | - | -
C[C@@H]1CN([C@H](C)CO)C(=O)c2cc(NC(=O)c3ccncc3)ccc2O[C@@H](C)CCCCO[C@H]1CN(C)C(=O)Nc1ccccc1 | - | - | 0 | - | -
COc1ccc(S(=O)(=O)N2C[C@@H](O)COC[C@@H]3O[C@H](CC(=O)N(C)C)CC[C@H]32)cc1 | - | - | 0 | - | -
CNC(=O)Cn1nc(C)c2ccccc2c1=O | -78 | 0 | 0 | 0 | 0
CS(=O)(=O)N(CC(=O)NCCSC1CCCCC1)c1ccc2c(c1)OCO2 | -67 | 0 | 0 | 0 | 0
COc1cc(/C=C/C(=O)O)cc(S(=O)(=O)Nc2ccc3nc(C)sc3c2)c1OC | 0 | 17 | 0 | 0 | 0
CO[C@@H]1CN(C)C(=O)c2ccc(NC(=O)Nc3ccccc3F)cc2OC[C@@H](C)N(C)C[C@@H]1C | - | - | 0 | - | -
CCOC(=O)c1sc(N(Cc2ccccc2)C(=O)COC(=O)c2ccc(O)cc2)nc1C | 0 | 0 | 0 | 10.0 | 0
C=CCc1ccc(OCc2ccc(C(=O)Nc3ccc(NC(C)=O)cc3)o2)c(OC)c1 | 0 | 0 | 0 | 0 | 57
CO[C@@H]1CN(C)C(=O)c2ccc(NC(=O)Nc3cccc(F)c3)cc2OC[C@H](C)N(C(C)=O)C[C@@H]1C | - | - | 0 | - | -
Cc1ccc(/C=N/Nc2ccc(C(=O)O)cc2)o1 | 0 | 0 | - | 0 | 0
O=C(Nc1ccc2c(c1)OCCO2)c1cccc(Cl)c1 | 0 | 0 | 0 | 0 | 0
COc1cccc(-c2ccc([C@@H]3[C@H](CO)N4CCCCN(C(=O)NC(C)C)C[C@@H]34)cc2)c1 | - | - | 0 | - | -
COc1ccc(CNC(=O)CCS(=O)(=O)c2ccc3c(c2)oc(=O)n3C)cc1 | 0 | 0 | 0 | 0 | 0
Cc1ccc(NC(=S)N(Cc2ccc(Cl)cc2)Cc2ccc(C(=O)O)cc2)cc1Cl | 0 | 0 | 0 | 0 | 74
CCN(CCn1cccn1)C(=O)c1cc(COc2ccccc2SC)on1 | 0 | 0 | 0 | 0 | 0
CSc1ncccc1C(=O)OCc1ccccc1 | 0 | 0 | - | 0 | 58
O=C(Nc1ccc(NC(=O)c2ccco2)nc1)c1ccco1 | 0 | 0 | 0 | 0 | 0
O=C(C[C@H]1CC[C@H]2[C@@H](COC[C@H](O)CN2Cc2cocn2)O1)NCc1cccc(F)c1 | - | - | 0 | - | -
COC(=O)CCC(=O)COc1ccc(OC)cc1C#N | 0 | 0 | 0 | 0 | 52
COc1ccc(NC(=O)c2cc(Cl)ccc2Cl)c([N+](=O)[O-])c1 | 0 | 0 | 0 | 0 | 0
SMILES | HSF1 inhib | HSP90 inh | ARNT-TACC3 inh | HIF act | HSF1 activator
CCS(=O)(=O)NCC[C@H]1CC[C@H](NC(=O)C2CCCC2)[C@@H](CO)O1 | - | - | 0 | - | -
CCOc1cc(C(c2c(C)[nH][nH]c2=O)c2c(C)[nH][nH]c2=O)cc([N+](=O)[O-])c1O | 0 | 0 | + | 0 | 0
CO[C@@H]1CN(C)C(=O)c2cc(NS(=O)(=O)c3cn(C)cn3)ccc2OC[C@@H](C)N(C)C[C@@H]1C | - | - | 0 | - | -
O=C(Cn1cc(SCc2cccc(Cl)c2)c2ccccc21)N1CCOCC1 | 0 | 0 | - | 0 | 0
COC(=O)/C(=C/c1ccc2c(c1)c1ccccc1n2C)NC(=O)c1ccccc1 | 0 | 0 | 0 | 0 | 73
N#Cc1ccccc1CSc1nnc(-c2ccncc2)o1 | 0 | 0 | 0 | 0 | 60
O=C(C[C@@H]1CC[C@@H]2[C@H](COC[C@@H](O)CN2C(=O)Nc2ccc(Cl)cc2)O1)NC1Cc2ccccc2C1 | - | - | 0 | - | -
CO[C@H]1CN(C)C(=O)c2cc(NC(=O)C3CC3)ccc2OC[C@@H](C)N(C)C[C@H]1C | - | - | 0 | - | -
OCC[C@H]1C[C@H](O)[C@@H](O)[C@@]2(Cc3ccccc3CO2)O1 | - | - | 0 | - | -
CC(=O)Nc1ccc(SCC(=O)N2CCN(S(=O)(=O)c3ccccc3)CC2)cc1 | -57 | 0 | 0 | 0 | 0
Cc1nc(-n2[nH]c3c(c2=O)CCCC3)[nH]c(=O)c1Cc1ccccc1 | 0 | 0 | 59.3 | 12.5 | 0
O=C(Nc1ccc(F)cc1)c1ccc(=O)[nH]n1 | -71.2 | 0 | 0 | 0 | 0
C[C@@H]1CN([C@H](C)CO)C(=O)c2cc(NC(=O)Nc3ccccc3)ccc2O[C@H]1CN(C)Cc1ccc(Oc2ccccc2)cc1 | - | - | 0 | - | -
CCOc1ccc(N2CSC(=S)N(c3ccc(OCC)cc3)C2)cc1 | -65 | 0 | 0 | 0 | 0
CCc1ccc(C(=O)NC2CCCCC2)s1 | 0 | 0 | 0 | 0 | 54
CCOC(=O)N1CCN(C(=O)c2cc(COc3cccc(C(F)(F)F)c3)on2)CC1 | 0 | 0 | 0 | 0 | 0
CN1CCN(CC(=O)N/N=C/c2ccc(F)c(F)c2)CC1 | 0 | 0 | 0 | 0 | 0
C[C@H](CO)N1C[C@H](C)[C@@H](CN(C)C(=O)Nc2ccc(F)cc2)Oc2ccc(NC(=O)c3ccncc3)cc2C1=O | - | - | 0 | - | -
COc1ccc(NC(=O)C2CC(=O)NC(Nc3cccc(C)c3)=N2)cc1 (configuration not stated) | 0 | 0 | 0 | 0 | 87
Cc1nn(-c2ccccc2)c(Cl)c1C(=O)N1CCN(c2ncnc3c2cnn3-c2ccccc2)CC1 | -77 | 0 | 0 | 0 | 0
COc1ccc(/C(N)=N/OC(=O)/C=C/c2ccccc2)cc1 | 0 | 0 | - | 0 | 54
N=c1c(C(=O)NC2CCCC2)cc2c(=O)n3ccccc3nc2n1Cc1ccccc1 | -91 | 0 | 0 | 0 | 0
Cn1nnnc1Sc1ncnc2scc(-c3ccc4c(c3)OCO4)c12 | - | - | 47 | - | -
CCOc1ccc(N(CC(=O)NN=C2CCCC2)S(C)(=O)=O)cc1 | -87 | 0 | - | 0 | 0
C/C(=N\NC(=O)c1ccncc1)c1cc2ccccc2oc1=O | 0 | 0 | - | 0 | 0
O=C(N/N=C/c1ccc(F)cc1)c1ccccc1 | 0 | 0 | - | 0 | 0
CCn1c(O)c(C2=c3ccccc3=NC2=O)c2cc(Br)ccc21 | 0 | 0 | - | 0 | 209
Cc1ccc(S(=O)(=O)N2CCCC(C(=O)NCCc3ccc4c(c3)OCO4)C2)cc1 (configuration not stated) | -68 | 0 | 0 | 0 | 0
CC(=O)Nc1nnc(SCC(=O)c2ccc(F)cc2)s1 | 0 | 0 | 0 | 0 | 104

Source: PubChem (several laboratories)
